# High-throughput results deposited in PubChem BioAssay by National Center for Advancing Translational Sciences (NCATS).
# The list is not random: actives were taken first. Their share in the collection is about 6.8%.
# KB-3-1 tox – kills parental KB-3-1 adenocarcinoma cells | KB-3-1 viability, CellTiter-Glo ATP luminescence, 72 h | Potency, µM (highest dose often 46.1 µM), actives largely listed as cytotoxic | actives 1.4% (n = 400,000) | AID 1347075; note: % is set by controls: 0 for no effect and ±100 for the full control effect; nearly all actives have a fitted effect of over 60% in size
#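 Luminescent ATP read-out (CellTiter-Glo) measures survival of drug-naive KB-3-1 cells after 72 h compound exposure at 37 °C. Titration series was screened from lowest to highest concentration, with DMSO vehicle plates as background controls.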
# PINK1 expr mod – modulators of PINK1 expression; PINK1 immunofluorescence, high-content cytometry, 24 h; Potency, µM (series often up to 76.6 µM), without a hit: at the highest dose activation (PINK1 increase), most hits filed as activators; actives 0.2% (n = 410,000); AID 624263; active = well fitted activation curve with a large enough effect; inconclusive = small, poorly fitted or top-dose-only effect; cell line not stated here; note: % of control where 0% means no effect; nearly all actives have a fitted effect of over 65% in size
#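 Stable cell line, 250 cells/well, 12 h attachment; compounds pinned at 5 concentrations, 24 h; CCCP control. Fixed with nuclear dye, primary antibodies 12 h at 10 degrees C, secondary plus cell stain; laser-scanning cytometer read.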
# SW480 rerep – induces DNA re-replication in SW480 colon adenocarcinoma cells. SW480 DNA re-replication, Hoechst DNA content imaging, 48 h. Potency, µM (series often up to 46.1 µM), inactives show at the highest dose re-replication activation, actives largely listed as activators. actives 1.8% (n = 340,000); note: % of control where 0% means no effect; nearly all actives have a fitted effect of over 55% in size
#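 Image-based read-out: total Hoechst fluorescence of nuclei (405 nm excitation, 500-530 nm emission), with hits raising the fraction of high-intensity nuclei. SW480 colon cells incubated 48 hr with compounds at 37 C.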
# TSG101-PTAP inh – blocks PTAP/TSG101 interaction to inhibit HIV-1 budding. Fluorescence polarization, FITC-PTAP peptide / Tsg101 binding. 340,000 tested, under 10 active. Potency, µM (series often up to 115 µM), for the others: at the highest dose activity change, negative = inhibition, actives largely listed as inhibitors; active = well fitted inhibition curve with a large enough effect in the main read-out, with a control signal flat, not every such curve was filed as active; inconclusive = small, poorly fitted or top-dose-only effect, or effect the other way, or a change in a side signal; inactive = no such curve, though single readings can be large or run the other way; note: % of control where 0% means no effect
# Target sequence (Q99816 whole entry, looked up): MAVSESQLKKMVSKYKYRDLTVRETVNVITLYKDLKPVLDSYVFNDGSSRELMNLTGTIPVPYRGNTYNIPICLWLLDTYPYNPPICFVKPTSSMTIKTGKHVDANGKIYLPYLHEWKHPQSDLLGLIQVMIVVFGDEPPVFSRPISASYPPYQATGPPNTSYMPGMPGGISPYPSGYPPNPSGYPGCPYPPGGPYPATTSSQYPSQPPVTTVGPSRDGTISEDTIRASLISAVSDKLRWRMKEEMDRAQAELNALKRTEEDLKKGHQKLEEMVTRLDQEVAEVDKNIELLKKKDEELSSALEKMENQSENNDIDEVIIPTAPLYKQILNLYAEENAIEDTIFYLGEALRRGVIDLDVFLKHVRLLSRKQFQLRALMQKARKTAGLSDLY
#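 Fluorescence anisotropy tracks displacement of a FITC-tagged PTAP peptide (50 nM) from the Tsg101 binding domain (10 uM), following a 20 min room-temperature incubation at pH 7.5.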
# MCF10A rereplic – inducers of DNA re-replication in MCF 10A breast cells. MCF 10A DNA re-replication, Hoechst nuclear intensity, 48 h. Potency, µM (doses to about 46.1 µM), for the others: at the top dose activity, positive = re-replication, usual class: activators. actives 2.9% (n = 350,000). AID 624296; note: % of control where 0% means no effect; nearly all actives have a fitted effect of over 50% in size
# KB-V1 cytotox – kills drug-selected multidrug resistant KB-V1 cells. actives 3.4% (n = 400,000). KB-V1 MDR cells viability, CellTiter-Glo, 72 h. AID 1347076. Potency, µM (series often up to 46.1 µM), actives largely listed as cytotoxic; note: % is set by controls: 0 for no effect and ±100 for the full control effect; nearly all actives have a fitted effect of over 60% in size
#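 Drug-selected KB-V1 cells, grown in DMEM lacking phenol red with 10% FBS, receive compound titrations; after three days at 37 degrees C, surviving cell ATP is quantified by CellTiter-Glo luminescence and responses normalized and curve-fitted.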
# Active calls of the source: *; i = inactive; ? = inconclusive; . = not tested or not shown; [ ] = remark or other dose. Unless noted, calls come from the whole dose curve; as a rule, active = well fitted curve in the direction sought with a large enough effect; inconclusive = small, poorly fitted or top-dose-only effect, or another doubt; inactive = no such curve, though single readings can be large; an effect the other way counts as inactive or inconclusive. Potency is the fitted concentration of half-maximal effect.
SMILES,KB-3-1 tox,PINK1 expr mod,SW480 rerep,TSG101-PTAP inh,MCF10A rereplic,KB-V1 cytotox
CCc1cccc(NC(=O)c2c(N3CCCC3=O)c3cc(C)ccc3n2C)c1,?,1%,.,.,.,18µM*
COc1ccc(C(=O)/C=C/C(=O)N(CC(=O)NCCC(C)C)Cc2cccs2)c(O)c1,i,-2%,?,-9%,-2%,10µM*
Cc1ccc(CCNC(=O)c2cc3sccc3n2Cc2ccc(F)cc2)cc1,i,7%,.,.,.,i
Cc1sc2ccccc2[n+]1CCc1ccccc1,i,.,.,.,.,i
C/C(=N\NC(=O)c1ccc(N)cc1)C1CC1,i,-1%,-3%,-2%,7%,?
Cc1ccc(NC(=O)c2sc3ncnc(N4CCN(c5ccccn5)CC4)c3c2C)c(C)c1,i,2%,?,-5%,-1%,i
O/C=c1\ccc2cccc3nc(C(F)(F)F)nc1c23,i,9%,14%,?,21µM*,i
Cn1nc(C(=O)NC2CCCCC2)c2ccccc2c1=O,i,3%,-3%,-4%,3%,16µM*
O=C(Cn1cc(/C=C\[N+](=O)[O-])c2ccccc21)Nc1ccccc1,?,-1%,?,-2%,8.2µM*,?
COc1ccc(C(=O)C2CCN(S(=O)(=O)c3ccc4c(c3)OCCO4)CC2)cc1,?,-2%[38.3 µM],-2%,-5%,11%,23µM*
COc1cc(NS(=O)(=O)c2cnc(N)nc2)cc(OC)c1,.,-1%,.,.,.,.
CCN(CC)S(=O)(=O)c1ccc(OC)c(NC(=O)CSc2cc(Cl)ccc2Cl)c1,i,-2%,1%,0%,12%,13µM*
Cc1ccc(C)c2[nH]c(=O)c(CN(Cc3ccco3)C(=O)Nc3ccccc3)cc12,i,0%,-1%[9.22 µM],-5%,28%,i
CN1C(=O)/C(=C2\SC(N3CCCCCC3)=NC2=O)c2ccccc21,?,4%,-2%,-12%,23%,2.1µM*
O=C(N[C@@H]1c2ccccc2C2(CCN(C(=O)c3cc4ccccc4oc3=O)CC2)[C@H]1O)c1cccnc1,.,1%,.,.,.,.
CN(C)c1ccc(C(=O)c2ccccc2C(=O)O)cc1[N+](=O)[O-],i,0%,-3%,-1%,9%,i
COc1ccc(C2(CNC(=O)C(=O)Nc3ccccc3C)CCCC2)cc1OC,i,-1%,.,.,.,i
O=C1C2=C(Nc3ccccc3SC2c2ccccc2C(F)(F)F)c2ccccc21 (stereo unspecified),i,13µM*,.,.,.,?
COC(=O)c1cc(CNC(=O)c2ccccc2)cc(NC(=O)c2ccccc2OC)c1,.,1%,.,.,.,.
Cc1c(O)ccc(/C(Cc2ccc3ccccc3n2)=N\O)c1O,16µM*,-3%[38.3 µM],5%,-4%,?,?
Cn1c(SCc2cc(=O)n3cc(Br)ccc3n2)nnc1C1COc2ccccc2O1 (stereo unspecified),i,-3%,-2%,-7%,0%,12µM*
Cc1nc(C(=O)Nc2cc(Cl)ccc2Cl)nn1-c1cc(OC(C)C)c(Cl)cc1Cl,i,1%,-5%,4%,14%,15µM*
CC(CCc1ccccc1)NC(=O)COc1cc(F)ccc1[N+](=O)[O-] (stereo unspecified),i,-2%,6%,0%,6%,i
CCc1ccc(C(=O)C(C)OC(=O)Cn2[nH]c(=O)c3ccccc3c2=O)cc1 (stereo unspecified),i,-1%,6%,-8%,2%,i
Cc1ccc(CSCc2ccc(C(=O)NCCc3ccc(Cl)cc3)o2)cc1,i,?,.,.,.,i
CCc1ccccc1NC(=O)CN1C(=O)CCSc2ccc(S(=O)(=O)N3CCCC3)cc21,.,0%,.,.,.,.
COc1ccccc1N1CCN(C(=O)c2c(-c3ccccc3)noc2C)CC1,4.6µM*,14%,?,1%,11µM*,?
CC(Oc1ccc(Cl)cc1Cl)C(=O)NCCCn1ccnc1 (stereo unspecified),i,1%,-6%,-6%,16µM*,i
CC(=O)c1ccc(NC(=O)C2CCCN(c3ncnc4c3nc3n4CCCCC3)C2)cc1 (stereo unspecified),i,0%,-10%,-2%,14%,i
CCN(CC(=O)Nc1ccccc1OC)C(=O)CSCC(=O)Nc1ccc(OC)cc1,i,-4%,-4%,-5%,-5%,?
